Results reported in the supplement of paper PMC8371130.
Counter-ions that a name gives are not always drawn.

Test system: HL-1
Experiment: relative cell viability (CellTiter-Glo) vs DMSO control (% of DMSO control); higher = more viable cells
Conditions: oxygen condition: normoxia 72 h; 40 nM
In short: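 HL-1 mouse atrial cardiomyocytes were plated in 384-well plates at 1000 cells per well together with compounds at 40, 200, 1000 or 5000 nM in 0.01% DMSO. One day later, cells went to a hypoxic workstation (1% O2) for 48 h, then were reoxygenated for 24 h in a normal incubator, or stayed in normoxia for the same time. Cell viability was read by CellTiter-Glo luminescence and normalised to vehicle-treated control cells.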

In order of rising relative cell viability:
1. O=C(Nc1ccc([N+](=O)[O-])cc1Cl)c1cc(Cl)ccc1O [Niclosamide]  8.34
2. CC(=O)OCC(=O)[C@@]12OC(C)(C)O[C@@H]1C[C@H]1[C@@H]3C[C@H](F)C4=CC(=O)C=C[C@]4(C)[C@@]3(F)[C@@H](O)C[C@@]12C [Fluocinonide]  92.3
3. CC(=O)Oc1ccccc1C(=O)O [Aspirin]  95.4
4. CC(C)c1c(C(=O)Nc2ccccc2)c(-c2ccccc2)c(-c2ccc(F)cc2)n1CC[C@@H](O)C[C@@H](O)CC(=O)O [Atorvastatin calcium]  96.4
5. c1ccc2c(CC3=NCCN3)cccc2c1 [Naphazoline hydrochloride]  98.8
6. C[C@@H](Oc1cc(-c2cnn(C3CCNCC3)c2)cnc1N)c1c(Cl)ccc(F)c1Cl [Crizotinib]  98.8
7. NCCCC(O)(P(=O)(O)O)P(=O)(O)O [Alendronate]  99.2
8. CCCCCCNC(=O)n1cc(F)c(=O)[nH]c1=O [Carmofur]  99.2
9. CCN(Cc1ccncc1)C(=O)C(CO)c1ccccc1 (centres undefined) [Tropicamide]  99.4
10. NCC(=O)CCC(=O)O [5-Aminolevulinic acid hydrochloride]  99.8
11. CCCC(CCC)C(=O)O [Divalproex sodium]  99.9
12. CN(C)CCCN1c2ccccc2CCc2ccccc21 [Imipramine HCl]  100
13. CNCC[C@@H](Oc1ccccc1C)c1ccccc1 [Atomoxetine HCl]  100
14. CC(=O)[C@H]1CC[C@H]2[C@@H]3CC=C4C[C@@H](O)CC[C@]4(C)[C@H]3CC[C@]12C [Pregnenolone]  101
15. Cc1onc(-c2ccccc2)c1C(=O)N[C@@H]1C(=O)N2[C@@H]1SC(C)(C)[C@@H]2C(=O)O [Oxacillin sodium monohydrate]  103
16. CCCOc1ccc(C(=O)OCCN(CC)CC)cc1N [Proparacaine HCl]  103
17. N[C@@H]1CN(c2c(F)cc3c(=O)c(C(=O)O)cn([C@@H]4C[C@@H]4F)c3c2Cl)CC12CC2 [Sitafloxacin hydrate]  103
18. O=C(O)Cc1cc(I)c(Oc2ccc(O)c(I)c2)c(I)c1 [Tiratricol]  103
19. COc1ccccc1OCCNCC(O)COc1cccc2[nH]c3ccccc3c12 (centres undefined) [Carvedilol]  104
20. CCNC(=O)CCC/C=C\C[C@@H]1[C@@H](/C=C/[C@@H](O)CCc2ccccc2)[C@H](O)C[C@@H]1O [Bimatoprost]  104
21. C#C[C@]1(OC(C)=O)CC[C@H]2[C@@H]3CCC4=C[C@@H](OC(C)=O)CC[C@@H]4[C@H]3CC[C@@]21C [Ethynodiol diacetate]  104
22. Clc1ccc2nsnc2c1NC1=NCCN1 [Tizanidine HCl]  105
23. N=C(N)Nc1ccc(C(=O)Oc2ccc3cc(C(=N)N)ccc3c2)cc1 [Nafamostat mesylate]  105
24. Nc1nnc(-c2cccc(Cl)c2Cl)c(N)n1 [Lamotrigine]  106
25. C[C@@H]1CCN(C(=O)CC#N)C[C@@H]1N(C)c1ncnc2[nH]ccc12 [Tofacitinib citrate]  106
26. N=C(N)NC(=O)c1nc(Cl)c(N)nc1N [Amiloride hydrochloride]  106
27. CC(C)(C(=O)O)c1ccc(C(O)CCCN2CCC(C(O)(c3ccccc3)c3ccccc3)CC2)cc1 (centres undefined) [Fexofenadine HCl]  107
28. CCCCCCCCOc1ccccc1C(=O)Nc1ccc(C(=O)OCC[N+](C)(CC)CC)cc1 [Otilonium Bromide]  107
29. NC(=O)NO [Hydroxyurea]  108
30. NC(=O)N1c2ccccc2CC(=O)c2ccccc21 [Oxcarbazepine]  108
31. CCC[C@H](N[C@@H](C)C(=O)N1[C@H](C(=O)O)C[C@@H]2CCCC[C@@H]21)C(=O)OCC [Perindopril Erbumine]  109
32. C=CC[C@@H]1/C=C(\C)C[C@H](C)C[C@H](OC)[C@H]2O[C@@](O)(C(=O)C(=O)N3CCCC[C@H]3C(=O)O[C@H](/C(C)=C/[C@@H]3CC[C@@H](O)[C@H](OC)C3)[C@H](C)[C@@H](O)CC1=O)[C@H](C)C[C@@H]2OC  109
33. Cc1cn([C@H]2C[C@H](N=[N+]=[N-])[C@@H](CO)O2)c(=O)[nH]c1=O [Zidovudine]  110
34. C[C@]12CC[C@@H]3c4ccc(O)cc4C[C@@H](CCCCCCCCC[S+]([O-])CCCC(F)(F)C(F)(F)F)[C@H]3[C@@H]1CC[C@@H]2O (some centres undefined) [Fulvestrant]  111
